Where “and” joins values, the source holds several entries; their conditions need not be identical. Equal entries are not always repeated. Screen size: about 16,000 compounds; about 5,700 (36%) were called active. Roughly 24% stayed inconclusive and do not appear here. The list shows a part of the results. Values without a mark were called inactive. The call rests on the fitted dose curve; in most records, active means well fitted curve in the direction sought with a large enough effect; inconclusive means small, poorly fitted or top-dose-only effect, or effect the other way; inactive means no such curve, though single readings can be large or run the other way.
On the % scale 0 is the no-effect control and ±100 the full control effect.

Sequence of Cytochrome P450 1A2 (Homo sapiens) (P05177 whole entry, looked up): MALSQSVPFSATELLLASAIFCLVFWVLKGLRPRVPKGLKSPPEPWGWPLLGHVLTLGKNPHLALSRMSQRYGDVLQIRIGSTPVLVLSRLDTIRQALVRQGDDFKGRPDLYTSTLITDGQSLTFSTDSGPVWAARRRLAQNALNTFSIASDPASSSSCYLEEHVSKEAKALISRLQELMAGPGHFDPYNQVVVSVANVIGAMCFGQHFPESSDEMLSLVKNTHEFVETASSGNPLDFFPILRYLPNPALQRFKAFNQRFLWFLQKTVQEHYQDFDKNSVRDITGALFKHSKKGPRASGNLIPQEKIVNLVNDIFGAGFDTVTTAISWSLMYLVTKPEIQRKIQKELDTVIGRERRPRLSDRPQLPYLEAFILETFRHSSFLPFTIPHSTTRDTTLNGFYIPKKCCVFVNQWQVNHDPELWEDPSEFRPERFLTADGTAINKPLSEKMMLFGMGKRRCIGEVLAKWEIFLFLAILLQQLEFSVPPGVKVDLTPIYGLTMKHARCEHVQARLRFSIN

The experiment addresses Cytochrome P450 1A2 (Homo sapiens) (UniProt P05177). Briefly: Cytochrome panel assay with activity outcomes. The conditions noted are these: recombinant CYP, pro-luciferin dealkylation, luminescence, p450-cyp1a2; series mostly up to 57.1 µM.
As for `N#Cc1cccc(-c2nc(NCCN3CCOCC3)c3ccccc3n2)c1`, the AC50 (in general, the concentration at which the activity in the assay is half-maximal) is 1 µM (active). The same measure, in the same setting: to `CN(C)C(=O)/N=N\C(=O)N(C)C` belongs “inactive”. Consider `CCOC(=O)c1cc2c(=O)n3ccccc3nc2n(CCCOC)c1=NC(C)=O`, for which the AC50 was 12.6 µM (active). The same measure, in the same setting: to `COc1ccc(CCN2CC34C=CC(O3)C(C(=O)NCc3ccccc3)C4C2=O)cc1OC` (centres undefined) belongs “inactive”; to `C[C@@H](C(=O)Nc1ccc2ccccc2c1)[C@@H]1C[C@@]1(C)[C@@H](NC(=O)c1ccncc1Cl)c1ccccc1`, 25.1 µM (active). For the compound `O=C(c1cnccn1)N1CCC[C@@]2(CCN(Cc3ccncc3)C2)C1`, the AC50 is 15.8 µM (active). Turning to `CN(C)C(=O)c1ccc(-n2nc(C(F)(F)F)c3c2CCCC3)cc1`, the concentration at half-maximal activity (AC50) was 22.4 µM (active).

Take `COc1ccc2cc3cc(C(=O)NCc4ccccn4)oc3nc2c1`: the AC50 is 1 µM (active).

In the case of `CC(Sc1ccc2c(c1)OCCO2)C(=O)Nc1ncc(Cl)cc1Cl` (centres undefined), the concentration at half-maximal activity (AC50) was 6.31 µM (active). Consider `CN(C)CCSCCO`, for which the activity, negative = inhibition is -14.3% [at 2.29 µM]. Regarding `COc1ccc(/C=N/NC(=O)c2ccn[nH]2)cc1COc1ccc(F)cc1`, the concentration at half-maximal activity (AC50) is 8.91 µM (active). As for `O=C(CCNS(=O)(=O)c1cccs1)N1CCCCCC1`, the AC50 result was “inactive”. Regarding `CS(=O)(=O)Nc1cccc(-c2ccc3ncnc(NC4CC4)c3c2)c1`, the AC50 is 0.631 µM (active).

`CCO/C([O-])=N/c1c[n+](N2CCOCC2)no1`: the AC50 result is “inactive”. Regarding `CO[C@H]1COC(=O)C/C=C\[C@@H](C)[C@H](OC)COC(=O)CCC[C@@H]1C`, the activity, negative = inhibition is -5.95% [at 11.4 µM].

As for `O=c1cc(N2CCN(c3cccc(Cl)c3)CC2)[nH]c(=O)n1C1CCCCC1`, the AC50 result was “inactive”. For `COc1ccc(C2/C(=C(/O)c3ccc4c(c3)CC(C)O4)C(=O)C(=O)N2CCN2CCOCC2)cc1` (centres undefined), the AC50 entry is “inactive”. Turning to `CCN(CC)CCC[C@H](C)Nc1c2ccc(Cl)cc2nc2ccc(OC)cc12`, the half-maximal activity concentration (AC50) was 2 µM (active) and 1 µM (active). With `O=c1c2ccccc2nc2n1CC/C2=C\c1ccccc1[N+](=O)[O-]`, the AC50 is 3.16 µM (active). With `COc1ccc(Oc2ncc3ncc(=O)n(C[C@H]4CCCO4)c3n2)cc1`, the half-maximal activity concentration (AC50) is 6.31 µM (active). For the compound `C=C(C)C(=O)N1CC2(CC(c3cccc(NC(=O)c4ccccc4)c3)=NO2)C[C@@H]1C(N)=O` (some centres undefined), the AC50 result is “inactive”.

`COc1cccc([C@@H]2Oc3ccc(OC)cc3/C(=N/O[C@@H](C)c3cc(-c4c(C)cc(C)cc4C)no3)[C@@H]2O)c1`: the activity, negative = inhibition was -10.9% [at 11.4 µM]. For `CN(C)[C@@H]1C(=O)C(C(N)=O)=C(O)[C@]2(O)C(=O)C3=C(O)c4c(O)ccc(Cl)c4[C@H](O)[C@H]3C[C@@H]12`, the AC50 result was “inactive”. As to `C[N+]1(C)CCC(OC(=O)C(c2ccccc2)c2ccccc2)CC1`, the AC50 result is “inactive”.

The record behind these values is PubChem BioAssay AID1851 (National Center for Advancing Translational Sciences (NCATS), 2009).
